C2C12 statin: suppressors of statin myotoxicity in C2C12 myotubes, primary screen, cell-based, single point, plate reader; C2C12 myotubes + simvastatin, ATP luminescence, 48 h; scaled: DMSO 0, geranylgeraniol control 100; rescue of ATP level, % at 7.49 µM; hit rate 0.78% among 330,000; AID 602340, 2012;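 active means mean ATP rescue above about 67%, or every replicate alone reaching that limit, limit read from the data, passing the limit was not always enough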;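 further: myotubes were challenged with 10 µM simvastatin during compound exposure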
PGC1a acetyl inh: inhibitors of PGC1a acetylation signal, primary screen, cell-based, U2OS, AlphaScreen, inhibitor mode; AlphaScreen anti-acetyl-lysine; with virally co-expressed GCN5 acetyltransferase; inhibition, % at 15.6 µM; hit rate 0.17% among 350,000; AID 651687, 2012;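 active means every replicate shows inhibition of at least 40%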
miR122 inh: miR-122 Renilla sensor signal increase in Huh7, primary screen, miR-122 inhibitor project, cell-based, single point, plate reader | AID 602342, 2012 | activation (reporter increase), % at 12.5 µM | Huh7 miR-122 Renilla luciferase sensor, 48 h; neutral wells = 0, positive control = 100 | hit rate 0.3% among 340,000;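 active means mean replicate activation score at least 90 and every replicate individually at or above 90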;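 further: higher luciferase means less miR-122 activity so hits act as miR-122 inhibitors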
PvdQ acylase: P. aeruginosa PvdQ acylase inhibitors, primary screen, biochemical, fluorescence, plate reader and imaging, single point | purified PvdQ acylase | inhibition, % at 10 µM | hit rate 0.063% among 340,000 | AID 488965, 2010; in the data active means inhibition above about 30%, passing the limit was not always enough
DENV2 CPE rescue: inhibitors of DENV2 cytopathic effect, primary screen, cell-based, plate reader, single concentration; CPE inhibition, % at 9.99 µM; DENV2-infected cells, cytopathic effect rescue; hit rate 1.7% among 350,000; in the data active means CPE inhibition above about 20%, passing the limit was not always enough; tested in BHK-21 cells
Numbers stand for hits. Most compounds without a hit are left out; they make up all but 2.2% or so of the library.

For COc1ccc(NC(=O)/C(Cl)=C(/Cl)S(=O)(=O)Cc2ccccc2)cn1 the results were C2C12 statin inactive, PGC1a acetyl inh 64.4, miR122 inh inactive and PvdQ acylase inactive.
Screening CC=Cc1ccc2n(c1=O)C[C@H]1[C@H](CO)[C@@H](C(=O)Nc3nccs3)N(Cc3ccccc3F)[C@@H]21 (mixture of isomers) returned C2C12 statin inactive, miR122 inh inactive and DENV2 CPE rescue inconclusive.
For C[C@H](CO)N1C[C@H](C)[C@H](CN(C)Cc2ccncc2)Oc2ccc(NC(=O)Nc3ccc(C(F)(F)F)cc3)cc2C1=O the results were C2C12 statin inactive, PGC1a acetyl inh inactive, miR122 inh inactive and DENV2 CPE rescue inactive.
For CNC[C@H]1Oc2cc(C#Cc3ccccc3F)ccc2S(=O)(=O)N([C@H](C)CO)C[C@@H]1C the results were C2C12 statin inactive, PGC1a acetyl inh inactive, miR122 inh inactive and DENV2 CPE rescue inactive.
For C[C@H](CO)N1C[C@H](C)[C@H](CN(C)C(=O)Nc2cccc3ccccc23)OCCCC[C@H](C)Oc2ccc(NS(=O)(=O)c3ccc(Cl)cc3)cc2C1=O the results were C2C12 statin 135, PGC1a acetyl inh inactive, miR122 inh inactive and DENV2 CPE rescue inactive.
`CCOCc1cc(C)[nH]c(=O)c1C#N` gave C2C12 statin 99, PGC1a acetyl inh inactive, miR122 inh inactive and PvdQ acylase inactive.
For C[C@@H]1CN([C@H](C)CO)C(=O)c2cc(NS(=O)(=O)c3cccs3)ccc2O[C@H]1CN(C)C the results were C2C12 statin inactive, PGC1a acetyl inh inactive, miR122 inh inactive and DENV2 CPE rescue inactive.
Screening O=C(O)CC1SC(=Nc2ccccc2)N(c2ccccc2)C1=O (centres undefined) returned C2C12 statin 115.3, PGC1a acetyl inh inactive, miR122 inh inactive and PvdQ acylase inactive.
`C[C@H]1CN([C@@H](C)CO)S(=O)(=O)c2ccc(C#CC3(O)CCCC3)cc2O[C@@H]1CN(C)C(=O)Cc1ccncc1` gave C2C12 statin inactive, PGC1a acetyl inh inactive and DENV2 CPE rescue inactive.
`CCc1ccccc1NC(=O)CCN1C(=O)C2CC=CCC2C1=O` (centres undefined) gave C2C12 statin inactive, PvdQ acylase inactive and DENV2 CPE rescue inactive.
Screening CO[C@H]1CN(C)C(=O)c2ccc(NC(=O)C3CC3)cc2OC[C@@H](C)N(CCc2ccccc2)C[C@H]1C returned C2C12 statin inactive, PGC1a acetyl inh inactive, miR122 inh inactive and DENV2 CPE rescue inactive.
Screening CCC(=O)NC[C@H]1[C@@H](c2ccc(C3=CCCC3)cc2)[C@@H](CO)N1C(=O)CC returned DENV2 CPE rescue 31.
`C[C@H]1CN([C@@H](C)CO)C(=O)c2cc(NS(=O)(=O)c3ccc(Cl)cc3)ccc2O[C@H]1CN(C)C(=O)Nc1ccc(C(F)(F)F)cc1` gave C2C12 statin inactive, PGC1a acetyl inh inactive and miR122 inh inactive.
COc1ccc(S(=O)(=O)Nc2ccc(S(=O)(=O)N3CCCCC3)cc2)cc1C was read as C2C12 statin inactive, PGC1a acetyl inh inactive, miR122 inh 251 and PvdQ acylase inactive.
`COc1cccc(C(=O)Nc2ccccc2C(=O)N2CCCC2)c1` gave C2C12 statin 100, PGC1a acetyl inh inactive, miR122 inh inactive and PvdQ acylase inactive.
`Cc1ccccc1S(=O)(=O)N1CC[C@@H]2[C@@H](CO)Nc3ccc(-c4ccc(C#N)cc4)cc3[C@@H]21` gave C2C12 statin inactive, PGC1a acetyl inh inactive, miR122 inh inactive and DENV2 CPE rescue inactive.
`O=S(=O)(c1cccc(F)c1)N1[C@@H]2CNC[C@H]1C2c1ccc(-c2ccccc2)cc1` (some centres undefined) gave PGC1a acetyl inh inactive and DENV2 CPE rescue inactive.
Cc1cc(=O)n2c(C)n[nH]c2n1 was read as C2C12 statin 120.5, PGC1a acetyl inh inactive, miR122 inh inactive and PvdQ acylase inactive.
Screening CCc1nc2nc(C)c(NS(=O)(=O)c3ccc(Br)s3)c(=O)n2[nH]1 returned C2C12 statin inactive, PGC1a acetyl inh inactive, miR122 inh inactive, PvdQ acylase inactive and DENV2 CPE rescue 43.9.
Screening C[C@H]1CCCCO[C@H](CN(C)C(=O)CCCN(C)C)[C@@H](C)CN([C@@H](C)CO)C(=O)c2cc(NC(=O)C3CCCCC3)ccc2O1 returned PGC1a acetyl inh inactive, miR122 inh inactive and DENV2 CPE rescue inactive.
Cn1nnc(NC(=O)CSc2nnnn2-c2ccc(F)cc2)n1 was read as C2C12 statin inactive, PGC1a acetyl inh inactive, miR122 inh inactive and PvdQ acylase inactive.
`C[C@@H]1CN([C@@H](C)CO)C(=O)c2cc(NC(=O)C3CCCCC3)ccc2O[C@@H](C)CCCCO[C@@H]1CN(C)CC1CCCCC1` gave PGC1a acetyl inh inactive, miR122 inh inactive and DENV2 CPE rescue inactive.
C[C@H](CO)N1C[C@H](C)[C@H](CN(C)CC2CCCCC2)Oc2ccc(NC(=O)Nc3ccc4c(c3)OCO4)cc2CC1=O was read as C2C12 statin inactive, PGC1a acetyl inh inactive, miR122 inh inactive and DENV2 CPE rescue 33.6.
`C=CCSc1nc(=O)n2ccccc2n1` gave C2C12 statin 100, PGC1a acetyl inh inactive, miR122 inh inactive, PvdQ acylase inactive and DENV2 CPE rescue inactive.
Screening CCN(C[C@H]1[C@H](c2ccccc2)[C@@H](CO)N1C(C)=O)C(=O)c1cccc(F)c1 returned C2C12 statin inactive, PGC1a acetyl inh inactive, miR122 inh inactive and DENV2 CPE rescue inactive.
`C[C@@H]1CN([C@H](C)CO)C(=O)c2cccc(NS(=O)(=O)c3ccc(Cl)cc3)c2O[C@@H]1CN(C)CC1CCCCC1` gave C2C12 statin inactive, miR122 inh inactive and DENV2 CPE rescue inactive.
For CC(=O)Nc1ccc(S(=O)(=O)Nc2ccc3c(c2)n(C)c(=O)n3C)c(C)c1 the results were C2C12 statin inactive, PGC1a acetyl inh inactive, miR122 inh 156, PvdQ acylase inactive and DENV2 CPE rescue inactive.
Screening Cc1cccc(N(C(=O)C(F)(F)F)C(C(=O)NC2CCCCC2)c2cccs2)c1 (centres undefined) returned C2C12 statin inactive, PGC1a acetyl inh inactive, miR122 inh inactive and PvdQ acylase inactive.
For CNC(=O)C[C@@H]1CC[C@@H]2[C@H](COc3ccc(NC(=O)NC(C)C)cc3C(=O)N2C)O1 the results were C2C12 statin inactive, PGC1a acetyl inh inactive, miR122 inh inactive and DENV2 CPE rescue inactive.
For Cc1ccc(S(=O)(=O)Nc2cccc3c2O[C@@H](CN(C)Cc2ccc(C(F)(F)F)cc2)[C@H](C)CN([C@H](C)CO)C3=O)cc1 the results were C2C12 statin 101, PGC1a acetyl inh inactive, miR122 inh inactive and DENV2 CPE rescue inactive.
